Where “and” joins values, the source holds several entries; their conditions need not be identical. Equal values may be shown once. The panel holds about 83,000 compounds, 20% with a hit somewhere; the sample as a whole holds those more often.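 Single-concentration screen, 48 h exposure, 96-well plates. Endpoint: percent growth. Below 10 = active.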 Calls of active or inactive are those of the source.
System: MDA-MB-468 breast
Assay: NCI-60 one-dose screen, 48 h (100 = growth as untreated, 0 = no growth, -100 = all killed)
Conditions: 10 µM unless noted

Row | Compound | growth
1 | CCC(CO)NC1CCCCC1 (stereo not given) | 73.6% (inactive)
2 | COc1ccc(/C=C\c2cc(OC)c(OC)c(OC)c2)c(NS(=O)(=O)c2ccc(C)cc2)c1O | 23.2% (inactive)
3 | CCOC(=O)Nc1cc(Cl)c([N+](=O)[O-])c(NC(=O)OCC)n1 | 87.2% (inactive)
4 | CC1=CC(=Nc2ccc(N(CCCl)CCCl)cc2)C=C(C)C1=O | -66.3% (active)
5 | COc1cccc(/C=C/[N+](=O)[O-])c1 | 25.8% (inactive)
6 | c1cnc2[nH]cc(-c3csc(-c4cn(CCCCN5CCOCC5)c5ccccc45)n3)c2c1 | 35.1% (inactive)
7 | O=[N+]([O-])c1c(Br)sc(Br)c1[N+](=O)[O-] | 1.55% (active)
8 | FC(F)=C(F)c1ccccc1 | 105% (inactive)
9 | COc1ccc(/C=C/c2cc(OC)c(OC)c(OC)c2)cc1NC(=O)/C=C/c1ccc(F)cc1 | 13.3% (inactive)
10 | NC(Cc1ccc2c(c1)OCO2)c1ccc2c(c1)OCO2 (stereo not given) | 96% (inactive)
11 | O=C(O)CCCc1ccc(N(CCCl)CCCl)cc1 | 77.7% (inactive)
12 | O=C1NC(=O)C(=Cc2ccccc2)C(=O)N1 | 96.4% (inactive) and 115% (inactive)
13 | C/C(=C\c1ccn(-c2ccc(N)cc2C(F)(F)F)n1)[C@@H]1C[C@@H]2O[C@]2(C)CCC[C@H](C)[C@H](O)[C@@H](C)C(=O)C(C)(C)[C@@H](O)CC(=O)O1 | 28.6% (inactive)
14 | COC(=O)C12CC(NC(=O)c3csc([C@@H](C[C@H](C(C)C)N(C)C(=O)[C@@H](NC(=O)[C@H]4CCCCN4C)C4CC4)OC(C)=O)n3)(C1)C2 | 30.1% (inactive)
15 | CC[C@H](NC(=O)[C@H]1CCCCN1C)C(=O)N(C)[C@H](C[C@@H](OC(C)=O)c1nc(C(=O)N[C@@H](Cc2ccccc2)C[C@H](C)C(=O)O)cs1)C(C)C | 17.6% (inactive)
16 | Cc1cc(N(CCCl)CCCl)ccc1C=Nc1cccnc1 | -74.8% (active)
17 | COc1cc2c(cc1OC)[C@@H]1N(CC2)C(=O)c2ccccc2[C@@]1(C)C(=O)O | 103% (inactive)
18 | COc1ccc(S(=O)(=O)Nc2c(/C=C\c3cc(OC)c(OC)c(OC)c3)ccc(OC)c2O)cc1OC | 14.1% (inactive)
19 | O=S1(=O)OCCO1 | 98.2% (inactive)
20 | COC(=O)[C@@H](C)C[C@H](Cc1cn(C)c2ccccc12)NC(=O)c1csc([C@@H](C[C@H](C(C)C)N(C)C(=O)[C@@H](NC(=O)[C@H]2CCCCN2C)C(C)C)OC(C)=O)n1 | 28.6% (inactive)

Row | Compound | growth
21 | CCCCOC(N)=O | 101% (inactive)
22 | OCCNC1CCCCC1 | 109% (inactive)
23 | O=C1CCC2(O)[C@@H]3Cc4ccc(O)c5c4[C@]2(CCN3Cc2ccoc2)C1O5 (stereo not given in full) | 97.3% (inactive)
24 | COc1ccc(C2=N[C@@H](Cc3ccccc3)C(=O)Nc3ccsc32)cc1 | 8.23% (active)
25 | Fc1ccc2c(c1)c(-c1nc(-c3c[nH]c4ncccc34)cs1)cn2CCCCN1CCCCC1 | -56.6% (active)
26 | CC(=O)[O][Hg][c]1c(C)c(C)cc(C)c1C | -79.4% (active)
27 | CNC(=O)Oc1ccccc1 | 101% (inactive)
28 | c1ccc(CCN2CCCCC2)nc1 | 107% (inactive)
29 | CC1=C2C(=C[C@@](C)(COS(C)(=O)=O)[C@@H]2O)C(=O)[C@](C)(O)C12CC2 | -54.8% (active)
30 | O=C(O)CNC(=O)C(Cl)(Cl)Cl | 98.8% (inactive)
31 | Cn1cc(-c2csc(-c3cn(CCCCN4CCCCC4)c4ccccc34)n2)c2cccnc21 | -26.9% (active)
32 | CCOC(=O)[C@@H](C)C[C@H](Cc1ccccc1)NC(=O)c1csc([C@@H](C[C@H](C(C)C)N(C)C(=O)[C@@H](NC(=O)[C@H]2C[C@H](O)CCN2C)C(C)C)OC(C)=O)n1 | 21.8% (inactive)
33 | COc1ccc(/C=C\c2cc(OC)c(OC)c(OC)c2)cc1NS(=O)(=O)c1ccc(Cl)cc1 | 42.2% (inactive)
34 | CC(C)[C@@H]1NC(=O)[C@]2(C)CSC(=N2)c2csc(n2)CNC(=O)C[C@@H](/C=C/CCS)OC1=O | 30% (inactive)
35 | COc1ccc(N)cc1OC | 109% (inactive)
36 | CC1CCCC(C[N+](C)(C)C)C1=O (stereo not given) | 97.3% (inactive)
37 | O=C1C=Cc2ccccc2C1=O | 104% (inactive)
38 | Nc1nc([Se])c2ncn(C3OC(CO)C(O)C3O)c2n1 (stereo not given) | 83.6% (inactive)
39 | COC(C(=O)[C@@H](O)[C@@H](C)O)[C@@H]1Cc2cc3cc(O[C@H]4C[C@@H](O[C@H]5C[C@@H](O)[C@H](O)C(C)O5)[C@H](O)C(C)O4)c(C)c(O)c3c(O)c2C(=O)[C@H]1O[C@H]1C[C@@H](O[C@H]2C[C@@H](O[C@H]3C[C@@H](O)[C@@H](O)C(C)O3)[C@@H](O)C(C)O2)[C@H](O)C(C)O1 (stereo not given in full) | -41.2% (active)
40 | C[N+]1(CC#CC[N+]2(C)CCCC2)CCCC1 | 98.6% (inactive)
